Assay outcomes (PubChem)
Hits are enriched below; roughly 2.3% of the tested compounds scored in any of these assays.
Mcl1-Noxa inh = disrupts binding of human Mcl-1 to Noxa peptide. inhibition, % at 21.7 µM. 1.5% of 220,000 active. TR-FRET Mcl-1/Noxa peptide binding, 2 h. Q07820. AID 1022;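 active means compounds that cut the protein-peptide binding signal by more than 50% relative to plate controls in a single-dose test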;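 further: His-tagged Mcl-1 with rhodamine Noxa BH3 peptide and terbium anti-His antibody; 0% = Mcl-1 plus Noxa peptide wells and 100% = peptide-only wells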
Target sequence (Q07820 whole entry, looked up): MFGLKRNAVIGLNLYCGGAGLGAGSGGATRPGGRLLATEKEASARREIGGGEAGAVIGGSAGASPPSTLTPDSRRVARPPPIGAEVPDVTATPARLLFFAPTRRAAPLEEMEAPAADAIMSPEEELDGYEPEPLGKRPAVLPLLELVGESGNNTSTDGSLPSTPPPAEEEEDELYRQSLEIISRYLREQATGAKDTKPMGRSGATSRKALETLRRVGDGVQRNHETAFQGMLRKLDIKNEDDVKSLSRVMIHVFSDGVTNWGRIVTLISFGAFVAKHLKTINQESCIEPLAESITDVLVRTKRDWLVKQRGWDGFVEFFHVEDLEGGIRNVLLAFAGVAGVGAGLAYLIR
Bim-Mcl-1 = disrupts Bim peptide binding to human Mcl-1; 0.1% of 190,000 active; inhibition, % at 10 µM; Bead-based flow cytometry, Bim peptide-Mcl-1 binding; AID 1009; in the data active means inhibition above about 40%;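 further: 0% = no compound tracer wells and 100% = peptide blocker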
GLD-1 RNA inh = GLD-1-TGE RNA interaction inhibition (C. elegans); Q17339; purified GLD-1 + fluorescein TGE RNA, fluorescence polarization; inhibition, % at 5.96 µM; 0.44% of 320,000 active;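 active means percent inhibition above a per-plate cutoff, the plate mean of test compounds plus 3 SD, cut at about 30% in these data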;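 further: 0% = DMSO wells with GLD-1 and probe and 100% = wells lacking GLD-1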
MCL1-BIM inh = inhibitors of human MCL1 binding to BIM-BH3 peptide; Q07820; GST-MCL1 / FITC-Bim-BH3 fluorescence polarization; inhibition, % at 10.9 µM; 0.68% of 320,000 active;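 active means inhibition above the mean inhibition of all tested compounds plus 3 SD, set per campaign, cut at about 40% in these data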;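 further: 0% = DMSO wells and 100% = unlabeled Bim-BH3 peptide control; higher means more loss of mP so more displacement of Bim peptide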
BCLXL inh = Bcl-xL (human) inhibition; Q07817; GST-Bcl-xL / FITC-Bim BH3 peptide fluorescence polarization; inhibition, % at 10.9 µM; 0.7% of 320,000 active; AID 2129;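 active means inhibition above the mean of all tested compounds plus 3 SD, cutoff set per campaign, cut at about 30% in these data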;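 further: 0% = DMSO wells and 100% = unlabeled Bim-BH3 peptide competitor; inhibitors lower millipolarization by displacing the labeled peptide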
Target sequence (Q07817 whole entry, looked up): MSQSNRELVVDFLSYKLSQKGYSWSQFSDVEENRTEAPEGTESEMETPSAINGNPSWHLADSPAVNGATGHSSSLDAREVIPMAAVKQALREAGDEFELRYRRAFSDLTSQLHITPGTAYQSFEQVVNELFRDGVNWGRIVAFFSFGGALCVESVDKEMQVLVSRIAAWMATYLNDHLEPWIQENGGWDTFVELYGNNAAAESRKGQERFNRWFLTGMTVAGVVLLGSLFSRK
Mcl1 Bid PPI = Mcl-1/Bid interaction inhibition | Q07820 | TR-FRET Mcl-1/Bid-Dy647 peptide binding, 1536-well | inhibition, % at 21.7 µM | 0.97% of 220,000 active;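 active means compounds that cut the binding signal by more than half at the single screening dose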;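 further: His-tagged Mcl-1 with europium anti-His antibody binding Bid BH3 peptide; 0% = Mcl-1 plus peptide wells and 100% = peptide-only wells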
* = called active by the depositor; x = no result given.

SMILES	Mcl1-Noxa inh	Bim-Mcl-1	GLD-1 RNA inh	MCL1-BIM inh	BCLXL inh	Mcl1 Bid PPI
O=C(Nc1ccc2oc(=O)ccc2c1)c1ccc(-c2ccc(Cl)cc2)o1	-14.8	-7.0	4.7	1.7	5.3	55.8*
Cc1ccc(-c2nc(CS(=O)(=O)CC(=O)Nc3cc(F)ccc3F)c(C)o2)cc1	x	x	9.6	5.6	12.4	x
Cc1cccc(/C=C(\C#N)C(=O)Nc2ccccn2)c1	x	x	24.9	34.6	36.5*	x
Cc1nc(C)c(C(=O)Nc2nc3c(C)cccc3s2)o1	90.6*	0.0	11.1	37.2	19.2	-19.1
COc1cc(/C=C2\C(=O)NN(c3ccccc3)C2=O)cc([N+](=O)[O-])c1O	50.6*	1.0	1.7	25.4	16.8	-14.4
COc1ccc(OCc2cc(C(=O)NC(C)Cc3cnccn3)no2)c(Cl)c1 (stereo not drawn)	x	x	0.6	3.4	7.4	x
O=C(O)c1ccc2nc(-c3ccco3)c(-c3ccco3)nc2c1	80.4*	5.0	x	x	x	-9.5
CN(C)c1ccc(C(CC(=O)O)NC(=O)c2ccc(Cl)cc2)cc1 (stereo not drawn)	52.5*	2.0	7.9	2.0	2.3	-91.4
COc1cnn(Cc2ccccc2)c(=O)c1SCc1ccccc1	-143.4	-2.0	0.4	5.2	0.3	-46.6
CCOc1cc(/C=N/Nc2nn3cnnc3c3ccccc23)ccc1O	56.2*	x	-3.6	12.1	10.8	-71.8
O=[N+]([O-])c1cc(S(=O)(=O)Nc2ccc(Cl)cc2)ccc1N/N=C/c1ccncc1	51.7*	-2.0	-2.1	0.7	4.9	25.9
COc1cc(OC)c(OC)cc1CN1CCCC(C(=O)N2CCCCC2)C1 (stereo not drawn)	2.8	-2.0	5.1	-2.6	3.4	53.1*
O=C1COc2ccc(C(=O)COC(=O)c3cc(S(=O)(=O)N4CCOCC4)ccc3F)cc2N1	x	x	-7.8	2.0	60.2*	x
O=C(OCC(=O)N1CCC(c2ccccc2)=N1)c1ccc(Cl)s1	x	x	4.0	x	x	x
S=C(NC1CCCC1)NN1CCOCC1	15.2	2.0	5.0	11.9	-0.6	-52.6
CN(C)c1ccc(NC(=O)Nc2ccc3snnc3c2)cc1	92.6*	5.0	5.3	13.8	14.4	-67.1
CCCC(=O)NCc1nc2ccccc2n1CC(=O)c1ccccc1	x	x	-3.2	2.7	7.8	x
CC1CCC(C(C)C)C(OC(=O)C[n+]2cc(-c3ccc(Cl)cc3)n3c2CCC3)C1 (stereo not drawn)	36.1	x	-7.7	8.4	6.8	92.1*
O=C1S/C(=C\C=C\c2ccco2)C(=O)N1c1ccc(O)cc1	56.4*	-3.0	6.1	13.3	5.8	-16.8
O=c1cc(CO)oc(C(Nc2ccccn2)c2ccc(C(F)(F)F)cc2)c1O (stereo not drawn)	36.7	-2.0	-0.3	24.5	6.8	18.1
COc1ccc(OC)c(-n2c(=S)[nH]c3cc(C(=O)N4CCN(c5ccccc5)CC4)ccc3c2=O)c1	8.0	48.0*	-4.3	5.7	8.2	-60.7
Cc1ccc(Nc2nc(-c3ccc(O)c(O)c3)cs2)nc1	54.2*	1.0	x	x	x	-12.3
COc1cc(/C=N/Nc2nc(C)nc3c2cnn3-c2ccccc2)ccc1O	73.8*	7.0	x	x	x	27.4
COc1cc(CNn2cn[nH]c2=S)cc(Br)c1OCc1ccccc1F	35.5	-1.0	0.6	-9.7	-11.8	-25.8
COc1cccc(N2C(=O)[C@H]3C(C(=O)c4cnccn4)=NN[C@H]3C2=O)c1	-23.5	x	2.7	34.6	36.8*	-38.2
SMILES	Mcl1-Noxa inh	Bim-Mcl-1	GLD-1 RNA inh	MCL1-BIM inh	BCLXL inh	Mcl1 Bid PPI
CCO[C@H]1OC(C(=O)O)=C[C@@H](c2ccccc2)[C@@H]1CCCO	x	x	1.0	-0.8	6.1	x
O=C(Nc1ccccc1[N+](=O)[O-])C1=C(O)CCn2c1nc1ccccc12	71.8*	6.0	6.4	16.8	2.3	24.0
CC1C(=O)N2CCCc3cc(NC(=O)CC(C)(C)C)cc1c32 (stereo not drawn)	x	x	-4.4	2.2	5.2	x
O=C(c1ccco1)N1CCN(C(=O)c2cc(-c3ccccn3)nc3ccc(Cl)cc23)CC1	64.4*	0.0	9.4	37.0	40.4*	-5.6
CCOC(=O)C1=C(C)N(c2ccccc2)C(=O)/C1=C\c1ccc(O)c(OC)c1	31.6	x	16.1	11.5	20.7	-75.7
N=c1sccn1CC(=O)Nc1ccc(SC(F)F)cc1	2.6	-1.0	3.8	3.6	9.3	-6.7
CCN(C[C@H]1N[C@@](CC)(C(=O)OC)[C@H]2C(=O)N(C)C(=O)[C@@H]12)S(=O)(=O)c1ccc(F)cc1	x	x	1.1	x	x	x
NS(=O)(=O)c1ccc(NC(=S)NC(=O)/C=C/c2ccco2)cc1	88.7*	-2.0	4.6	8.0	13.0	32.2
CCOC(=O)c1nc(N/N=C/c2ccccc2)sc1Br	x	x	1.0	-1.9	2.7	x
Cc1ccnc2nc(C(=O)OCC(=O)c3ccc(NC(=O)CC(C)C)cc3)nn12	x	x	-4.9	x	x	x
COc1ccc(Nc2nc(N)c([N+](=O)[O-])c(NCc3ccccc3)n2)cc1	51.2*	x	1.9	1.1	1.6	29.4
O=c1c2ccccc2sn1-c1cc(S(=O)(=O)N2CCOCC2)ccc1N1CCOCC1	74.8*	-8.0	2.8	13.2	-4.9	-26.9
C/C(=N/NC(=O)c1ccc(Cl)s1)c1ccc(NC(=O)COc2ccc(Cl)cc2)cc1	-68.6	-4.0	2.0	4.1	2.8	54.6*
COc1ccc(C(=O)OCCN2CCN(C3=NS(=O)(=O)c4ccccc43)CC2)cc1OC	x	x	0.7	14.5	5.3	x
O/C(=C\c1nc2ccccc2[nH]1)c1cccs1	x	x	-0.9	13.9	8.9	x
O=C(CN(C1CCCCC1)S(=O)(=O)c1ccccc1)N1CCCC1	1.0	1.0	0.2	10.5	1.8	-27.7
COc1ccc(N2C(=O)/C(=C/c3ccc([N+](=O)[O-])cc3)C=C2c2ccccc2)cc1	10.4	-1.0	-2.1	0.2	6.5	-8.2
CC1=C(C(=O)Nc2cc(C(=O)N3CCC(C)CC3)ccc2C)SCCO1	x	x	3.2	-2.9	-2.3	x
COc1ccc(C2=CC(c3ccc(Cl)cc3)n3cnnc3N2)cc1OC (stereo not drawn)	14.7	-6.0	44.0*	62.4*	58.7*	-102.9
O=C(COC(=O)c1c2c(nc3ccccc13)CCN(Cc1ccccc1)C2)Nc1c(F)cccc1F	-1.9	-3.0	38.8*	40.8*	34.4*	9.6
C=CCc1cc(Cl)ccc1OCCOCCNC(C)CC (stereo not drawn)	33.1	-1.0	-2.8	-15.2	-7.3	39.7
Cn1nc(C(=O)OCC(=O)Nc2cc(Cl)ccc2C#N)c2ccccc2c1=O	x	x	2.8	-0.7	0.1	x
CN1CCN(C(c2ccc(C(F)(F)F)cc2)c2cc(Cl)c3cccnc3c2O)CC1 (stereo not drawn)	x	x	-0.7	34.2	11.6	x
